# Source: PubChem BioAssay (several laboratories)
# Anthrax LF prot – Bacillus anthracis LF protease inhibitors, primary screen, biochemical, multiplex microsphere, MLPCN library. AID 588501, 2011. hit rate 0.12% among 360,000. Lethal factor (Bacillus anthracis), P15917. inhibition, % at 10 µM. multiplex microsphere protease cleavage assay; note: plate controls were buffer without enzyme for full effect and enzyme alone for no effect
# Autofluor counter – counter-screen for toxin protease inhibitors: compound fluorescence | compound autofluorescence counterscreen, microsphere flow cytometry; active compounds read high | fluorescence intensity (concentration not given with the values) | hit rate 3.1% among 360,000 | AID 624483; in the data active = fluorescence intensity above about 16000; inconclusive = no clear call, values can overlap the other calls
# BoNT F protease – BoNT/F light chain protease inhibitors, primary screen, biochemical, flow cytometry, MLPCN library. AID 588497, 2011. inhibition, % at 10 µM. hit rate 0.22% among 360,000. Botulinum neurotoxin type F light chain protease (Clostridium botulinum). Multiplex microsphere protease cleavage assay; in the data active = inhibition above about 35%, passing the limit was not always enough; inconclusive = no clear call, values can overlap the other calls; note: plate controls were buffer without enzyme for full effect and enzyme alone for no effect
# BJeLR lethal – MLPCN primary cell-based screen for lethality selective to Ras in HRASV12 cells; AID 1554, 2009; BJeLR (HRASV12) viability, CellTiter-Glo ATP luminescence, 48 h; inhibition, % (no concentration beside the values); hit rate 0.17% among 300,000; in the data active = inhibition above about 50%; inconclusive = no clear call, values can overlap the other calls
# BH1578 lux ind – inducers of Vibrio cholerae quorum light production without autoinducers, primary screen, BH1578 luxS cqsA deficient, single point; hit rate 0.16% among 350,000; AID 588436, 2011; V. cholerae BH1578 lux reporter, luminescence, 6 h; activation, % at 18.7 µM; in the data active = activation mostly above about 9.7%, no sharp cut-off; inconclusive = no clear call, values can overlap the other calls; inactive = mostly below about 3.7%
# BoNT A protease – BoNT/A light chain protease inhibitors, primary screen, biochemical, flow cytometry, MLPCN library; multiplex microsphere protease substrate cleavage; inhibition, % at 10 µM; hit rate 0.17% among 360,000; note: plate controls were buffer without enzyme for full effect and enzyme alone for no effect
# * marks the source's active call; other numbers are inactive results; i = inactive; ? = inconclusive; . = no result shown. Sampled rows, rich in hits. Any-hit rate of the full collection: about 3.7%. Cut-off read from the data, not from the text of the source, unless noted: active = inhibition above about 30%; inconclusive = no clear call, values can overlap the other calls; inactive = below that.
SMILES,Anthrax LF prot,Autofluor counter,BoNT F protease,BJeLR lethal,BH1578 lux ind,BoNT A protease
O=C(Nn1c(O)c(C=C2N=c3ccccc3=N2)sc1=S)c1ccccc1,78*,7668,65*,3,-2,108*
O=C(OCC#CCSc1nc2ccccc2s1)c1ccco1,0,19554*,3,4,i,0
COc1ccc(C)cc1S(=O)(=O)N1CCC(C)CC1,3,21743*,5,-2,i,4
O=C1C2CC=C(Cl)CC2C(=O)N1CCC[n+]1ccccc1 (stereo not drawn),-1,19255*,2,-5,-1,?
COc1cc(/C=C/C(=O)CC(=O)/C=C/c2ccc(O)c(OC)c2)ccc1O,17,6257,-12,-9,6,31*
COc1ccc(OCC(=O)Nc2cccc(-c3nc4ccccc4[nH]3)c2)cc1,-3,24148*,-3,11,i,?
CC1(C)Oc2ccc(C(=O)NC3CCCC3)cc2N(CC(=O)NC2CCCCC2)C1=O,-4,17996*,-9,-3,i,-4
Cc1ccc2[nH]c(=O)c(-c3nc4ccccn4c3NCc3ccco3)cc2c1,-1,16211*,-4,4,-1,0
CCNC(=S)NNC(=O)c1cc(C)on1,0,21335*,6,5,-1,5
O=c1[nH]c2cc3c(cc2cc1C(c1nnnn1CC1CCCO1)N1CCCCCC1)OCO3 (stereo not drawn),.,.,.,-2,.,.
COC(=O)c1noc(-c2ccc(C)cc2)n1,-4,23185*,-1,9,0,0
N#Cc1cc2c(nc1SCC(=O)Nc1cc(Cl)ccc1Cl)C1CCN2CC1,2,20370*,-2,1,-4,?
C=CCN1C(=O)CSc2ccc(C(=O)NC3CCCCC3)cc21,0,5449,4,8,i,2
O=S1(=O)CC(N2CC=CC2)CN1Cc1ccccc1 (stereo not drawn),-4,4213,-14,.,.,-1
Cc1cccc(OCC(=O)NNc2c3ccccc3nc3ccccc23)c1,-3,21560*,0,1,i,2
CC(=O)Nc1ccc(S(=O)(=O)N2CCN(c3cc4c(cc3[N+](=O)[O-])n(C)c(=O)n4C)CC2)cc1,-8,21248*,7,7,-1,7
CC(=O)Nc1ccc(S(=O)(=O)N2CCN(C)CC2)cc1,0,23174*,-4,-5,i,-2
Cn1c(SCc2nc(-c3ccc(Cl)cc3)no2)nnc1-c1cccs1,-2,15475,1,0,-1,2
O=C(Cn1nnc(-c2ccc(CN3CCOCC3)cc2)n1)N1CCCc2ccccc21,0,22876*,2,5,2,0
COC(=O)CN(C)C1CC(=O)N(c2ccc(Cl)cc2)C1=O (stereo not drawn),0,22599*,-2,3,2,0
CCN1CCN(c2nc3ccccn3c(=O)c2/C=C(\C#N)S(=O)(=O)c2ccccc2)CC1,33*,4035,?,-3,i,?
CCCS(=O)(=O)NC(=O)C1(C)CCCN(C(=O)c2ccc(OC)cc2)C1 (stereo not drawn),1,3532,0,.,0,0
COc1ccc(C2C(C(=O)Nc3cccnc3)=C(C)Nc3nc(-c4cccs4)nn32)cc1 (stereo not drawn),-2,21944*,-2,5,0,0
COc1ccc(C(=O)NCCCC2CCCC2)cc1OC1CCN(C(C)C)CC1,4,3987,-5,.,i,0
COCCCn1cc(CN2CC(N3CCN(CCO)CC3)CS2(=O)=O)nn1 (stereo not drawn),3,5986,1,.,.,0
SMILES,Anthrax LF prot,Autofluor counter,BoNT F protease,BJeLR lethal,BH1578 lux ind,BoNT A protease
CCN(CC)c1ccc(C=N/C(C#N)=C(\N)C#N)cc1,-4,17577*,-8,2,i,4
O=C(COC(=O)c1cccnc1)c1ccc(Cl)cc1,0,19665*,0,0,0,0
COc1ccc(C(=O)OCC(=O)c2cc(OC)ccc2OC)c(OC)c1,1,2846,-7,1,-1,0
COc1ccc(CN2CCC2(C)C(=O)NCc2ccc3c(c2)OCO3)c2ccccc12 (stereo not drawn),-11,4016,-6,.,0,-1
CCn1c(COc2ccccc2)nnc1SCC(=O)Nc1cc(OC)ccc1OC,4,10919,-3,-3,-1,-3
C/C(=N\NC(=O)c1c[nH]c2ccccc12)c1ccc(C)o1,-1,23011*,-4,-3,-1,-2
Cc1ccccc1S(=O)(=O)NC(=O)C1(C)CCN1C(=O)CC1CCCCC1 (stereo not drawn),-7,3804,-4,.,0,0
COC(=O)c1c(NC(=O)c2cccnc2)sc(C)c1C,-1,4650,-6,-3,i,0
Clc1ccccc1Cn1nnc2c(N3CCCC3)ncnc21,-2,23668*,-2,-4,0,-1
Cc1ccc(S(=O)(=O)NCC(=O)Nc2ccc(C(F)(F)F)cc2)cc1,-1,23413*,-2,-1,0,-1
COc1ccc(C(O)c2nc(-c3ccc4ccccc4c3)cs2)cc1 (stereo not drawn),-3,3726,-2,.,-1,0
COc1ccc(C(=O)NCCNC(C)=O)cc1S(=O)(=O)NCc1ccc(Cl)cc1,-2,19992*,-6,4,i,-1
COc1ccc(N(CC(=O)Nc2cccc(C(=O)O)c2)S(=O)(=O)c2c(C)noc2C)cc1,-5,10774,-1,.,i,0
CCCNC(=O)C(Sc1ccccc1)c1ccccc1 (stereo not drawn),-1,8592,1,-6,0,0
CCCC(=O)Nc1ccc2c(c1)nc(CN1CCN(C(C)=O)CC1)n2C,-12,5805,-3,-11,i,0
O=C(O)CN1C(=O)S/C(=C\c2cccnc2)C1=O,-3,4571,-1,-1,-1,0
CC(C)(C)c1ccc(-c2nnc(SCC(=O)O)n2N)cc1,-2,22213*,3,-6,-2,2
CCOC(=O)c1sc2c(c1C)c(=O)c(C(=O)OCC)cn2CC,-4,19706*,4,4,1,1
O=C(NC(c1ccc(Cl)cc1)c1ccsc1)C1CCN(Cc2cccc(Cl)c2)CC1 (stereo not drawn),-6,5527,-8,.,0,-1
O=[N+]([O-])c1cc(Br)c(O)c(/C=N/Nc2nnnn2-c2cccc3ccccc23)c1,-3,22718*,-1,-20,-4,0
